Test results reported in publication PMC4336329 (PLoS ONE, 2015).
Screen size: about 310,000 compounds; about 14,000 (4.5%) showed an effect of 50% or more. Effects have a minus sign here. Only a selection was taken, and strong results are over-represented in it overall.

Molecular target: human ether-à-go-go-related gene (hERG) potassium channel (human, UniProt Q12809)
Assay: primary screen, population patch clamp on CHO cells stably expressing hERG; higher = less effect of the substance
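Note: peak tail current of the secondary pulse compared with the same well before compound.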

human ether-à-go-go-related gene (hERG) potassium channel, sequence (Q12809 whole entry, looked up): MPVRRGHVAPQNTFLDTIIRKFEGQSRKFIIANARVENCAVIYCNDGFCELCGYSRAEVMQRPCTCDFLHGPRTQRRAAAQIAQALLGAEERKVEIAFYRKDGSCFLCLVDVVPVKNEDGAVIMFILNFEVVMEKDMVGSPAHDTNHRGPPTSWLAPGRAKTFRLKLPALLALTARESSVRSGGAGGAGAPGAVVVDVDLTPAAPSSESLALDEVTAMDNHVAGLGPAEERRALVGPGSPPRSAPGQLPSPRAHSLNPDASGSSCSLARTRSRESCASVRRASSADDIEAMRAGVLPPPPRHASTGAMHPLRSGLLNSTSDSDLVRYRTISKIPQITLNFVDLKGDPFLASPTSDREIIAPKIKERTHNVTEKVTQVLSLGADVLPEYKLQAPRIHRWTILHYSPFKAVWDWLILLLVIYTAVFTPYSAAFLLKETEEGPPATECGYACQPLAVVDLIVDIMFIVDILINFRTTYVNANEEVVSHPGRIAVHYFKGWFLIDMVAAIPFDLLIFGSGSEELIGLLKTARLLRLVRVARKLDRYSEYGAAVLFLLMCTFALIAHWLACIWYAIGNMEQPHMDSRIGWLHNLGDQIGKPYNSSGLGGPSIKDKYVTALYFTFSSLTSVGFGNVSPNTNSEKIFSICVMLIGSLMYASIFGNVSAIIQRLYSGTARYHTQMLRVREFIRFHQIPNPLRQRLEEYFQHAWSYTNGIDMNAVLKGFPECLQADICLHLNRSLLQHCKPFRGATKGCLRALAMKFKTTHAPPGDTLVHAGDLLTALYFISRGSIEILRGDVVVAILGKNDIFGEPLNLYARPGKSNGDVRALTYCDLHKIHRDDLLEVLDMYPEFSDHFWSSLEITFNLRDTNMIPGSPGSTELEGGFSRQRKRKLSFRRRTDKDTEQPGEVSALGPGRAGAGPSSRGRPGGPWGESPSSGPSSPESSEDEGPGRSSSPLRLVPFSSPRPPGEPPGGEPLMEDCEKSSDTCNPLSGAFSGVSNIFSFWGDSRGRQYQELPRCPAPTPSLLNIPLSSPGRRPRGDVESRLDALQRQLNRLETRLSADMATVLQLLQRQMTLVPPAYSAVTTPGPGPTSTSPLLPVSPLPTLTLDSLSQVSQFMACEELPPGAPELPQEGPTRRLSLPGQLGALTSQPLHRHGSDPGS

| SMILES | hERG current change (%, negative = inhibition) at 10uM [%] |
| --- | --- |
| CCc1ccc(OCC(=O)NNC(=O)C2CCN(c3ncnc4sc(C)c(C)c34)CC2)cc1 | -45.3 |
| Cl.O=C(COc1ccc(Br)cc1CNC1CCCC1)Nc1ccccc1 | -73.1 |
| Cc1nc2sccn2c(=O)c1S(=O)(=O)N1CCN(c2ccccc2)CC1 | -11.2 |
| CCOc1ccc(S(=O)(=O)N2CCC(C(=O)OC(C)C(=O)N3CCOCC3)CC2)cc1 (centres unmarked) | -25.2 |
| O=C(CSc1ccc(-c2ccco2)nn1)Nc1ccc(F)cc1 | -68.5 |
| CC1Cc2ccccc2N1S(=O)(=O)c1cccc(C(=O)NCCCO)c1 (centres unmarked) | -27.9 |
| CC12CCC(=O)N1C(C(=O)N1CCN(S(=O)(=O)c3ccccc3F)CC1)CS2 (centres unmarked) | -30.1 |
| O=C(COc1ccc(Cl)cc1)NC1CC1 | 5.47 |
| OCCC1CN(Cc2nc(-c3ccccc3)cs2)CCN1Cc1ccc(F)cc1 (centres unmarked) | -69.8 |
| Cc1ccc(N(C(=O)c2csnn2)C(C(=O)NC2CCCCC2)c2cccnc2)c(C)c1 (centres unmarked) | -5.38 |
| CCCC(=O)Nc1c(-c2ccccc2)c(=O)c(C)nn1-c1ccccc1 | 10.3 |
| CCOC(=O)C1CCN(C(=S)NC2CC3C=CC2C3)CC1 (centres unmarked) | -54.3 |
| COc1ccc(-c2nc(-c3ccncc3)no2)cc1 | 10.5 |
| CCCn1c(=O)c(C(=O)NCCc2ccc(OC)c(OC)c2)c(O)c2ccccc21 | 10.5 |
| Cc1ccc(C)c(N2CCN(S(=O)(=O)c3ccc4c(c3)CC(=O)N4C)CC2)c1 | -19.4 |
| Cc1ccc(C(=O)c2cc([N+](=O)[O-])ccc2N2CCCCC2)cc1 | -5.08 |
| COCCn1c(SCC(=O)N2CC(=O)Nc3ccccc32)nc2ccccc2c1=O | -26.9 |
| Cc1cc(=O)oc2cc(OC(C)C(=O)NCc3ccccn3)ccc12 (centres unmarked) | 9.03 |
| Cc1ccc2nc(Br)c3c(c2c1)OC(CBr)C3 (centres unmarked) | -33.6 |
| CN(C)C=O.Oc1cccc2c(NC(=S)Nc3ccc(OC(F)F)cc3)cccc12 | -49.5 |
| Br.O=C(c1ccc(Br)cc1)c1sc(N2CCOCC2)nc1-c1ccccc1 | -1.44 |

| SMILES | hERG current change (%, negative = inhibition) at 10uM [%] |
| --- | --- |
| NC(=O)C1CCN(S(=O)(=O)Cc2ccccc2Cl)CC1 | 14.8 |
| CCOc1cc(C)c(Cl)cc1S(=O)(=O)n1nnc2ccccc21 | 6.52 |
| Cc1cc(C)nc(/N=C(\N)Nc2ccc(C)c([N+](=O)[O-])c2)n1 | -5.32 |
| COc1cccc(CC2(CO)CCCN(Cc3ccc(CN4CCCCC4)s3)C2)c1 (centres unmarked) | -22.1 |
| COc1cc2ncnc(NCc3cccc(Cl)c3)c2cc1OC | -63.9 |
| C=CCNC(=O)c1c(Cl)cnn1-c1ccc(C)cc1 | -4.22 |
| O=[N+]([O-])c1ccc(S(=O)(=O)N2CCN=C2SCc2cccnc2)cc1 | -68.1 |
| COc1ccc(/C=N/NC(=O)c2ccccc2OC)cc1COc1ccccc1[N+](=O)[O-] | 8.94 |
| COc1ccc(C2CC(c3ccc(Br)cc3)=NN2C(=O)CCC(=O)O)cc1OC (centres unmarked) | 9.97 |
| COC(=O)c1cc(NC(=O)CC2NCCNC2=O)cc(C(=O)OC)c1 (centres unmarked) | 5.72 |
| Cc1ccn2cc(CCNS(=O)(=O)c3ccc4ccccc4c3)nc2c1 | -39.6 |
| O=C(CCCn1cc([N+](=O)[O-])cn1)Nc1ccc2c(c1)OCO2 | 4.52 |
| Cc1ccc(C(=O)N2CC(=O)Nc3ccc(F)cc3C2c2ccccc2)cc1 (centres unmarked) | -4.56 |
| CCOc1ccccc1N1CCN(CC(=O)Nc2ccccc2C(=O)NC2CC2)CC1 | -70.2 |
| Cl.N=c1n(CCO)c2ccccc2n1CCOc1ccc(Cl)cc1Cl | -63.8 |
| O=C(CSc1ncnc2c1cnn2-c1cccc(Cl)c1)NCC1CCCO1 (centres unmarked) | 7.88 |
| O=c1cc(N2CCOCC2)c2ccccc2o1 | -13.9 |
| CCOC(=O)C1CCN(C(=O)COc2ccc(Br)cc2)CC1 | -32.1 |
| CN(C)S(=O)(=O)c1ccc(Cl)c(NC(=O)CN2CCCC2)c1 | 11.5 |
| O=C(NC(=S)N1CCN(c2nc(-c3ccccc3)cs2)CC1)c1cncc(Br)c1 | 17 |
